Holding throughout (assay): NCI-60 one-dose screen, 48 h (100 = growth as untreated, 0 = no growth, -100 = all killed)
What all share (conditions): 10 µM unless noted

Test [1] deals with HCT-15 colon.
Test [2] concerns HT29 colon.
Test [3] relates to SNB-19 CNS.
Test [4] has as its system U251 CNS.
Test [5] has as its system PC-3 prostate.
Test [6] relates to SK-MEL-5 melanoma.
Test [7] has as its system UACC-62 melanoma.
Test [8] has as its system LOX IMVI melanoma.
For test [9], the system named is SK-MEL-2 melanoma.
Test [10] deals with EKVX NSCLC.
The test system of test [11] is SN12C renal.
In test [12] the test system is UO-31 renal.
Test [13] concerns TK-10 renal.
Test [14] concerns ACHN renal.
In test [15] the test system is CAKI-1 renal.
The subject of test [16] is CCRF-CEM leukemia.
The test system of test [17] is MOLT-4 leukemia.
In test [18] the test system is SK-MEL-28 melanoma.
Test [19] relates to A498 renal.
Test [20] deals with SNB-75 CNS.

This is part of a sample that, as a whole, favours compounds with a hit. Of some 83,000 tested, about 20% had one in any assay.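 Step 1: grow cells in 96-well plates. Step 2: add test compound at a single concentration. Step 3: incubate 48 h. Step 4: record percent growth.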 Unmarked numbers belong to inactive results. Calls of active or inactive are those of the source. Rule for the calls: active = growth percent below 10; inactive = the rest.

As to `Nc1nc(Nc2ccccc2SSc2ccccc2Nc2nc(N)nc(-c3cccs3)n2)nc(-c2ccsc2)n1`, the growth in test [1] was 56.7%; in test [2], 98.7%; in test [3], 87.7%; in test [4], 53.1%; in [5], 57.2%; in test [6] it was 94.7%. For the same compound, the growth in [7] was 71%; in test [8], 35.9%; in [9], 99.1%; in test [10], 77.3%; in test [11], 27.3%; in test [12], -45.5% (active). Further, the growth in [13] was 118%; in test [14], 65.3%; in test [15], 20%; in [16] it was 60.5%; in test [17], 63.2%.
In the case of `N#C/C(=C\c1ccc(C(F)(F)F)cc1)c1cc2ccccc2[nH]1`, the growth is 92.5% in test [1]; 99.7% in [2]; 102% in test [3]; 105% in [4]; 93.9% in test [5]; 95.6% in test [6]. Further, the growth in test [7] is 95.1%; in test [8], 99.7%; in [18] it was 102%; in test [9] it was 96.1%; in [10], 97.6%; in [11] it was 99.2%. The growth is 92.9% in test [12]; 140% in [13]; 104% in test [14]; 83.6% in test [15]; 90.3% in test [19]; 98.1% in test [16]. The growth in test [17] is 91.5%.
For the compound `Nc1n[nH]c2cccc(C#Cc3cccc(C(=O)Nc4cccc(C(F)(F)F)c4)c3)c12`, the growth is 64.8% in [1]; 77.9% in test [20]; 104% in [3]; 72.8% in [4]; 72.3% in test [5]; 53.8% in [6]. Moreover, the growth in test [7] was 42.7%; in test [8], 38%; in [18], 53.5%; in [9], 33.8%; in [10], 89.7%; in [11], 67.3%. Also, the growth is 37.2% in [12]; 97.5% in test [13]; 54.7% in test [14]; 68.4% in test [15]; 32.1% in [16]; 39.2% in test [17].
On to `COc1ccc2[nH]c(O)c(/C=c3/cc4c(c(-c5ccc(F)cc5)n3)=Nc3ccccc3-4)c2c1`, for which the growth in test [1] is 26.7%; in [20], 82.6%; in [3], 78%; in [4], 66.3%; in [5], 85%; in test [6], 72.1%. Moreover, the growth in test [7] is 90.2%; in [8], 68.9%; in test [18], 93.9%; in test [9] it was 103%; in [11], 88.6%; in test [12], 72.5%. Also, the growth in [13] was 107%; in [14] it was 92.2%; in [15], 87%; in test [19], 70.2%.
Take `C=C(C)[C@@H]1CC[C@]2(C(=O)N3CCN(C)CC3)CC[C@]3(C)[C@H](CC[C@@H]4[C@@]5(C)C/C(=C/c6ccncc6)C(=O)C(C)(C)[C@@H]5CC[C@]43C)[C@@H]12`: the growth was 35.8% in [1]; 87.9% in [20]; 64.2% in test [3]; 47% in test [4]; 23.7% in [5]; 59.8% in test [6]. Besides, the growth in [7] is 71%; in test [8] it was 55.9%; in test [18], 76.9%; in test [9], 64.6%; in test [10], 77.3%; in [11], 47.1%. For the same compound, the growth in test [12] was 48%; in test [13], 89.4%; in test [14], 60.9%; in test [15], 71.1%; in test [16] it was 24.7%; in [17], 3.16% (active).
Take `O=C1c2ccccc2CCC12OC2c1cn(-c2ccccc2)nc1-c1ccc(Cl)cc1` (stereo not drawn): the growth in test [1] was 41.4%; in test [20], 90.9%; in [3], 91.9%; in test [4], 64.8%; in test [5], 83.6%; in test [6], 83.1%. Also, the growth in [7] is 63.8%; in [8], 81.6%; in test [18] it was 100%; in test [9] it was 112%; in test [10], 96.7%; in [11], 101%. The growth in test [13] was 113%; in [14], 98.8%; in test [15], 74.3%; in test [19], 91.9%; in test [16] it was 86.3%.
In the case of `COc1cc(/C=N/O)nc(-c2ccccn2)c1`, the growth in test [1] was 26.7%; in [20], 43%; in test [3] it was 23.1%; in [4], 21.3%; in test [5] it was 49.5%; in test [6] it was -22.1% (active). Further, the growth in [7] was 4.54% (active); in test [8], 3.54% (active); in test [18], 18.2%; in [9], 25.6%; in test [10] it was 23.4%; in [11], 15.5%. In addition, the growth in test [12] is 3.15% (active); in test [13], 35.3%; in test [14], 9.42% (active); in test [15] it was 18.4%; in [16], 9.2% (active); in test [17], 12%.
Regarding `Cc1ccc(-n2c3c(c(-c4ccccc4)c2-c2ccccc2)C2=NCCN2C=N3)cc1`, the growth in test [1] was 81.3%; in test [3], 88.5%; in [4] it was 92%; in [5] it was 76.8%; in test [6], 68.1%; in test [7], 75.1%. The growth in test [8] is 93.6%; in test [18] it was 110%; in test [9], 99.3%; in [10] it was 80.8%; in [11], 85%; in test [12], 68.9%. In addition, the growth in test [13] was 144%; in test [14] it was 96.4%; in test [15], 72.9%; in test [16] it was 98.5%; in test [17] it was 92.9%.
For the compound `Cc1c(C(=O)NCCC(=O)NO)sc2ncnc(Nc3ccc(NC(=O)Nc4cccc(C(F)(F)F)c4)cc3)c12`, the growth in test [1] is 101%; in test [20], 78.8%; in test [3], 93.6%; in test [4] it was 80.2%; in test [5], 100%; in test [6], 97.1%. The growth in [7] is 99.6%; in test [8] it was 94.5%; in test [18], 110%; in test [9], 109%; in test [10], 90.8%; in test [11], 100%. In addition, the growth is 87.1% in [12]; 140% in [13]; 102% in test [14]; 99.3% in [15]; 98.8% in test [16]; 106% in test [17].

The values are drawn from PubChem BioAssay (NCI).
